Compound activity deposited in PubChem BioAssay by several laboratories.
A selection: hits, their analogues and other compounds. The true share with any hit is near 6.2%.
NTR1 ag: agonists of human NTR1, primary screen, imaging, U2OS cells, beta-arrestin-GFP, high content; Neurotensin receptor type 1 (Homo sapiens), P30989; NTR1-U2OS beta-arrestin-GFP spot imaging, agonist mode; activation, % at 20 µM; 330,000 tested, 0.17% active;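 active = activation at or above 40% of the spot to cytoplasm intensity ratio, with at least 20 cells analyzed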;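 also: 0% = DMSO without peptide and 100% = 100 nM NTR1 peptide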
Target sequence (P30989 whole entry, looked up): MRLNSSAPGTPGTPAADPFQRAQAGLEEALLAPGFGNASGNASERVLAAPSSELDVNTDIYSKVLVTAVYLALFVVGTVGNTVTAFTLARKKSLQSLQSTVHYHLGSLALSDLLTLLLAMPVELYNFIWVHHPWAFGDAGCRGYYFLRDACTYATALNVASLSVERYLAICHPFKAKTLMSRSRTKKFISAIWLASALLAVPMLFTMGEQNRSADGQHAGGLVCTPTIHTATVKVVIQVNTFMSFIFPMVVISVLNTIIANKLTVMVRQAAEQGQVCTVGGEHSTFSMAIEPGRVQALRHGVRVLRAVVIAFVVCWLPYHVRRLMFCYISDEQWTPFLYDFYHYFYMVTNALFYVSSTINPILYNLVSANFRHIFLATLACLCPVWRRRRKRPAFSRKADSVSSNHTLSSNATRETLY
Mot1-301 SUMO: yeast Mot1-301 growth rescue at high temperature, primary screen, SUMOylation pathway inhibitor project, S. cerevisiae, ATP luminescence, 38.5C; S. cerevisiae Mot1-301 growth rescue; percent above DMSO median, 100 means doubled; growth rescue, % at 18.8 µM; 320,000 tested, 1% active;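 active = every valid replicate shows activation above 250% relative to neutral control wells; inactive = the rest, any valid replicate at or below 250%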;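 also: OY570 slx delta 5 strain wells were the positive control but not used for scaling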
H9c2 protect: cardioprotection against H2O2-induced cell death, primary screen, uHTS, H9c2 cells, ATPLite luminescence | H9c2 cardiomyocytes, H2O2 injury protection, 2 h | protection from H2O2 cell death, % at 20 µM | 360,000 tested, 0.63% active | AID 588492, 2011;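 active = compounds giving at least 50% protection of heart cells from peroxide-induced death in the single-dose screen, raw or plate-pattern-corrected value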;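 also: 0% = DMSO wells with peroxide and 100% = DMSO wells without peroxide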
AI-2 QS modul: Vibrio harveyi AI-2 quorum sensing modulators, primary screen, JMH597 strain, luminescence/OD600 ratio; activity change, % at 7.5 µM; Vibrio harveyi JMH597 AI-2 luminescence/OD600 ratio, 9 h; active compounds read low; strain lacks LuxN and CqsS sensors; 0 = neutral-control median; 300,000 tested, 0.4% active; in the data active = activity change below about -75%, passing the limit was not always enough;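 also: luminescence divided by OD600 gain over 9 h not by final OD600 alone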
GRIN3A LBD mod: binders of NR3A ligand-binding domain, primary screen, biophysical, differential scanning fluorimetry, uHTS; NR3A LBD differential scanning fluorimetry, Tm shift; 0% = protein alone, 100% = glycine-bound protein; Tm shift relative to glycine control, % at 25 µM; 340,000 tested, 2.5% active; AID 1259313, 2017;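 active = melting temperature shift of at least 10% of the positive control shift, at one fixed dose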
AHR activator: AHR activators, primary screen, cell-based, luminescence, luciferase reporter, human | AHR-responsive luciferase reporter cells | Aryl hydrocarbon receptor (Homo sapiens), P35869 | 320,000 tested, 2.5% active | AID 2796, 2010 | activation, % at 5 µM; in the data active = activation above about 47%;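 also: 0% = vehicle wells and 100% = reference agonist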
* marks the source's active call; other numbers are inactive results; ? = inconclusive; · = no result given.

SMILES	NTR1 ag	Mot1-301 SUMO	H9c2 protect	AI-2 QS modul	GRIN3A LBD mod	AHR activator
COc1cc(NS(C)(=O)=O)c(OC)cc1NC(=O)c1ccccc1	0.0	136.3	2.9	14.5	0.6	9.8
Cc1cc(N/N=C/c2cccc(Cl)c2)nc(NCc2ccccc2)n1	8.6	20.8	-16.4	14.7	15.2*	34.8
O=C(Nc1nccs1)c1cc(N2CCOCC2)nc2ccccc12	-1.0	-10.3	3.8	47.2	-0.5	76.1*
COc1cccc(NC(=S)N2CCC(NC(=O)c3ccco3)CC2)c1	0.4	-12.6	0.8	25.7	-1.2	3.4
Cc1ccc(NC(=O)CCCNC(=O)c2ccc(Cl)cc2)c(O)c1	-0.7	-3.4	4.2	-11.4	-1.9	60.0*
Cc1c(Cl)cccc1N=c1c([N+](=O)[O-])nn(-c2ccccc2)n1O	2.3	2.1	-4.8	25.1	-3.8	54.8*
O=C(CN1C(=O)NC(c2ccc(F)cc2)C1=O)NC1CCCCC1 (stereo unspecified)	-0.5	4.4	0.8	·	0.4	0.5
CCOc1ccc(NC(=O)NC(=O)N(C)S(=O)(=O)c2ccc(C)cc2)cc1	1.5	54.4	-12.2	21.7	5.0	1.5
Cc1ccc(S(=O)(=O)c2nc(Nc3ccccc3)sc2Cl)cc1	·	·	-21.3	12.0	1.2	·
Cc1ccc(C)c(N(CC(=O)N2CCCC2)S(C)(=O)=O)c1	-0.2	-5.6	2.5	45.6	-0.7	3.0
Cc1ccnc(NC(=O)CCC(=O)N(CC(=O)NCc2ccc(F)cc2)CC2CCCO2)c1 (stereo unspecified)	0.2	7.0	7.9	7.7	0.1	0.9
Oc1ccc2ccccc2c1CNc1cnc2ccccc2c1	-0.6	-6.8	3.6	12.0	-6.8	28.8
Cn1c(=O)c(C#N)c(-c2ccc(F)cc2)c2cc(C(=O)c3cc(Cl)cc(Cl)c3O)cnc21	22.8	·	-15.0	62.1	11.9*	3.7
O=C(NCc1cccnc1)C1C2C=CC(C2)C1C(=O)Nc1cccc(C(F)(F)F)c1 (stereo unspecified)	·	·	2.0	·	·	·
O=C(O)/C=C\C(=O)Nc1ccccc1C#Cc1ccc(Br)cc1	3.8	158.3	0.2	11.3	-8.3	68.6*
O=C(Nc1cccc(Cl)c1N1CCOCC1)c1cc([N+](=O)[O-])ccc1N1CCOCC1	5.9	-9.0	-0.9	22.3	-2.5	-2.1
COc1ccc(-c2cc3cc(-c4cc(OC)c(OC)c(OC)c4)ccc3o2)cc1	0.2	-0.1	-2.3	·	-1.4	-2.0
COc1cccc(NC(=O)CN(C)C(=O)c2cc(-c3ccccc3)nc3ccc(C)cc23)c1	·	·	13.9	·	6.0	·
O=C(/C=C/c1ccccc1Cl)Nc1cccnc1	3.5	7.6	-14.7	22.9	0.4	51.7*
CSCCC(NC(=O)c1ccco1)C(=O)N1CC=C(c2ccccc2)CC1 (stereo unspecified)	1.7	72.8	2.4	29.3	-2.5	-1.7
COc1ccc(C=NNc2nc3c([nH]2)c(=O)n(C)c(=O)n3C)cc1	·	·	72.9*	·	-5.7	·
CCOC(=O)C1(C)CCCN(C(=O)c2cccs2)C1 (stereo unspecified)	·	·	6.1	·	·	·
OC(CN(Cc1ccccc1)Cc1ccccc1)c1ccccc1 (stereo unspecified)	·	·	-3.1	·	4.7	·
CC(=O)Nc1ccc(S(=O)(=O)NCCC(=O)NCc2ccco2)cc1	·	·	-2.1	·	·	·
CCCc1nc2oc3ccccc3c(=O)c2c(=O)n1-c1ccccc1	1.3	-6.2	1.6	10.6	1.2	100.5*
SMILES	NTR1 ag	Mot1-301 SUMO	H9c2 protect	AI-2 QS modul	GRIN3A LBD mod	AHR activator
C=CCn1c(C)cc(C(=O)COC(=O)/C=C/c2c(C)nn(C3CCS(=O)(=O)C3)c2Cl)c1C (stereo unspecified)	2.8	6.9	8.9	14.4	-1.1	-4.5
COc1ccc(OC)c2c1C(=O)c1ccccc1C2=O	-1.5	0.6	·	20.1	-2.2	22.1
O=C(CN1CCN(C(=O)C2CC2)CC1)Nc1ccc(Cl)cc1F	-0.7	·	2.1	·	-1.6	·
O=[N+]([O-])c1ccc(/C=N/Nc2nc(N3CCCCCC3)nc(N3CCCCCC3)n2)o1	2.1	-18.4	0.1	14.4	-7.4	2.4
COc1ccc2c(c1)c1nnc(SCC(=O)Nc3ccccc3F)nc1n2C	2.0	-12.8	6.9	18.7	0.2	8.4
S=C(NCCc1ccccc1)Nc1ccc(Br)cc1	0.8	4.1	-12.9	-64.5	33.0*	1.9
O=C1NC(c2cc(Cl)cc([N+](=O)[O-])c2O)Nc2ccccc21 (stereo unspecified)	3.0	5.8	-11.2	?	13.9*	4.8
O=[N+]([O-])c1ccc(C2Oc3ccccc3C3CC(c4ccccc4)=NN32)s1 (stereo unspecified)	·	24.8	·	·	·	58.6*
Oc1ccc(N=Nc2n[nH]c(-c3ccc(Cl)cc3)n2)cc1	-1.2	1.9	10.5	49.9	23.7*	32.0
Cn1cnc2c(=O)sc3ccccc3c21	0.3	7.8	15.3	16.4	-1.5	1.8
CCOc1ccccc1N1CC(C(=O)NCCOc2ccccc2OC)CC1=O (stereo unspecified)	-0.4	-11.3	7.1	16.8	-1.9	4.2
Cc1ccc(C2(c3ccccc3)NC(=O)N(CC(=O)NCc3ccccc3)C2=O)cc1C (stereo unspecified)	-0.5	·	-10.0	·	-3.0	0.3
COc1ccc(NC(=O)C2CCN(S(=O)(=O)c3c(C)noc3C)CC2)cc1Cl	-0.7	1.7	-1.6	8.5	15.7*	0.9
N#Cc1c(SCC(=O)Nc2cccc(C(F)(F)F)c2)sc2c(O)cc(=O)[nH]c12	-1.6	17.1	-4.2	29.4	10.3*	3.3
COc1ccc(-c2c(-c3ccsc3)oc3ccc(N4CCOCC4)cc23)cc1	7.3	-4.3	-8.3	16.3	-0.6	47.1*
COc1ccccc1OCCn1c(=O)n(C)c2ccccc21	-0.9	344.7*	4.9	3.1	2.0	6.1
CCCOc1ccc(/C=C2/C(=O)ON=C2C)cc1OCC	9.6	-6.0	1.7	24.0	2.5	1.9
O=C(N/N=C1\SCC(=O)N1CCc1ccccc1)c1cccs1	1.9	-17.7	-0.5	6.8	-0.4	51.1*
Cc1ccc(N2NC(C)(c3cccs3)NC2=S)cc1 (stereo unspecified)	3.6	165.8	-3.4	32.3	-27.8	52.4*
Cc1nc(-n2[nH]c3c(c2=O)CCCC3)[nH]c(=O)c1Cc1ccccc1	1.4	62.7	70.3*	131.7	-1.4	2.6
O=C(NNC(=O)c1cccs1)c1ccc(Br)cc1	-0.6	15.4	-2.0	29.9	-2.3	-4.8
Cc1ccc(-c2n[nH]c(=O)c3ccccc23)cc1S(=O)(=O)NCCN1CCOCC1	1.5	3.7	48.8*	14.2	-4.0	4.2
